Screening data (PubChem)
Many of the other results were omitted from the sample, so hits are more common in it than they were.
RMI-FANCM inh: disruptors of RMI1/RMI2 association with MM2 peptide – biochemical, fluorescence polarization, human, primary screen | 70,000 tested, 0.58% active | FP signal (polarization) at 33 µM | RMI core complex (RMI1/RMI2) binding to FANCM MM2 peptide, human | RMI core complex with F-MM2 peptide; stronger effect = lower value; in the data active = FP signal below about 40
* marks the source's active call; other numbers are inactive results; ! = repeats disagree.

SMILES	RMI-FANCM inh
O=C(Nc1sc2ccccc2c(=O)c1-c1ccc2c(c1)OCO2)c1cccs1	64
COC(=O)c1sc2ccccc2c1NC(=S)NC(=O)c1ccc(Cl)cc1	63
CCOC(=O)c1sc(NC(=O)CSc2nnc3[nH]c(=O)cc(C)n23)c(C(=O)OCC)c1C	53
CCOC(=O)CCc1c(C(=O)OCC)[nH]c2c1CC(=O)NC2	32*
O=C(Cc1nc2ccccc2s1)c1ccc(O)cc1O	24*
Oc1c(Cl)cc(Cl)cc1C=NCC1CCC(CN=Cc2cc(Cl)cc(Cl)c2O)CC1 (stereo not given)	10*
COc1ccccc1NC(=O)c1ccc(NS(=O)(=O)c2ccc(C(C)(C)C)cc2)cc1	73
CCOc1ccc(S(=O)(=O)Nc2cc(-c3c(O)ccc4ccccc34)c(O)c3ccccc23)cc1	56
O=S(=O)(O)c1nc2ccccc2o1	61
O=C(Nc1cccs1)N1CCn2cccc2C1c1ccc(F)cc1 (stereo not given)	15*
OCc1ccccc1O[C@@H]1O[C@H](CO)[C@@H](O)[C@H](O)[C@H]1O	59
CN(C)c1ccc(/C=C/c2ccccc2)cc1	54
O=C(O)C1=CC(=C(c2ccc(O)c(C(=O)O)c2)c2ccc(O)c(C(=O)O)c2)C=CC1=O	-9*
COC(=O)Cn1c(=NC(=O)c2ccc(OC)cc2)sc2cc(NC(C)=O)ccc21	74
COc1ccc(N2CCN(C(=O)Cc3csc(Nc4ccccc4)n3)CC2)cc1	65
CC(CNC1CCCCC1)OC(=O)c1ccccc1 (stereo not given)	19*
CC(=O)N1CCc2c(sc(NC(=O)c3c(F)cccc3F)c2-c2nc3ccccc3s2)C1	90
O=C(CSCc1ccccc1)N1CCN(Cc2nc(-c3ccco3)cs2)CC1	63
O=c1cc(O)c2cc(Cl)ccc2o1	57
C=Cc1c(C)c2cc3[nH]c(cc4nc(cc5nc(cc1[nH]2)C(C)=C5CCC(=O)O)C(CCC(=O)O)=C4C)c(C)c3C=C	40
CN(C)C(CNC(=O)c1cccs1)c1cccc2ccccc12 (stereo not given)	50
Cc1ccc(S(=O)(=O)NCCN2CCN(c3ccccc3F)CC2)s1	65
Cc1sc2sc(-c3ccccc3)c(N)[n+]2c1C	72
Cc1[nH]n(C)c(=O)c1N=Nc1ccc2c(c1)COCO2	49
Cn1c(/C=C(\C#N)c2nc3ccccc3s2)ccc1-c1cccc(Cl)c1	15*
SMILES	RMI-FANCM inh
Cn1c(=O)cc2c3c(c(Br)ccc31)C(=O)c1ccccc1-2	60
CSc1ccccc1C(=O)Nc1sc2c(c1C(N)=O)CCN(C(C)C)C2	80
O=C(O)c1ccc2c(c1)OCCO2	53
Cc1cc(C)nc(NS(=O)(=O)c2ccc(NC(=O)c3ccc4ncsc4c3)cc2)n1	53
Cc1ccc(N=C2CSC(=O)N2)cc1	55
O=C(CSc1ccc2ccccc2n1)NCc1ccco1	73
N/C(=N/O)c1cccc([N+](=O)[O-])c1	53
Cc1nc(-c2ccnc(=S)[nH]2)cs1	57
S=c1[nH]nc(CN2c3ccccc3Sc3ccccc32)n1-c1ccc(Cl)cc1	57
COc1ccc(NC(=O)CSc2ncc(-c3ccc(F)cc3)o2)c(OC)c1	64
COc1ccc(NC(=O)CC2CCCCN2S(=O)(=O)c2ccccc2)cc1Cl (stereo not given)	73
Cc1ccc(C(=O)Nc2ccc(C(=O)NCCNC(=O)c3ccco3)cc2)cc1	141
O=C1c2cccc(O)c2CCN1Cc1ccc(Br)cc1	67
Cc1ccc(C)c(S(=O)(=O)N=C2C=C(Br)C(=O)c3ccccc32)c1	-1*
COc1cc(OC)cc(C(=O)Nc2nnc(SC)s2)c1	64
Cc1cc(C)c(NC(=O)C(=O)NCC2CCN(Cc3ccccc3)CC2)c(C)c1	72
COc1cc(Br)cc(C=Nc2ccccc2O)c1O	56
CS(=O)(=O)c1cccc(-c2nnc(NC(=O)c3ccc(S(=O)(=O)N4CCc5ccccc5C4)cc3)o2)c1	64
CC(=O)N1CCc2c(sc(NC(=O)c3cc(=O)c4ccccc4o3)c2-c2nc3ccccc3s2)C1	-23
Cc1nc2cc3ccccc3cc2c(=O)n1/N=C\N(C)C	8*
CCN(Cc1ccccc1)C(=O)CCN1C(=O)/C(=C\c2ccco2)SC1=S	22*
COC(=O)c1c(NC(=O)CN2CCCCCC2)sc2c1CCCC2	73
O=C(Nn1cnc2c(cnn2-c2ccccc2)c1=O)c1cc2ccccc2oc1=O	54
CC(C)(C)c1ccc(-n2cccc2)c([N+](=O)[O-])c1	48
S=c1[nH]nc(-c2ccncc2)n1/N=C\c1cn(-c2ccccc2)nc1-c1cccs1	56
SMILES	RMI-FANCM inh
CCC(=O)N1CCCc2ccc(NS(=O)(=O)c3ccc(OC)cc3C)cc21	71
O=S1(=O)CCC(S(=O)(=O)Cl)C1 (stereo not given)	61
Cc1ccc(C(=O)CSc2nnc3c(n2)[nH]c2ccccc23)cc1	2*
O=[N+]([O-])c1ccc(-c2csc(-c3ccsc3)n2)cc1	56
N#CCn1cnc2c(-c3ccccc3)csc2c1=O	62
O=C(/C=C/c1ccc(N2CCOCC2)o1)c1ccc(Br)cc1	106
CN1C(=O)c2cccc(NC(=O)c3cccc(Cl)c3)c2C1=O	73
COc1ccc(C2c3sc(=O)[nH]c3SC3C4CC(C5C(=O)N(c6ccccc6)C(=O)C45)C23)cc1 (stereo not given)	56
CC(C(=O)O)N1C(=O)/C(=C/C=C/c2ccco2)SC1=S (stereo not given)	82
FC(F)(F)c1cc(-c2ccc(Cl)cc2)nc2cc(-c3ccccc3)nn12	55
O=C(CS(=O)(=O)c1ccc(F)cc1)Nc1ncc(S(=O)(=O)c2ccc([N+](=O)[O-])cc2)s1	51
O=[N+]([O-])c1cccc(-c2nnc3c4cnn(-c5ccc(F)cc5)c4ncn23)c1	64
CC(CC(=O)Nc1ccc(Cl)cc1)S(=O)(=O)c1ccc(Cl)cc1 (stereo not given)	45
O=C1c2cccc(O)c2C(=O)c2c(O)cccc21	27*
COc1ccc(CC(=O)Nc2sc3c(c2-c2nc4ccccc4s2)CCN(C(C)C)C3)cc1	55
CCCc1c2c(cc3c(=O)cc(C(=O)OCC)oc13)CCCC2	32*
COc1ccc(-c2cc3nc(C)cc(C)n3n2)cc1OC	64
Cc1nc(C)c(-c2nnc(-c3ccc(C(F)(F)F)cc3)o2)s1	51
N#C/C(=N/Nc1cccc(S(=O)(=O)N2CCOCC2)c1)c1nc2ccccc2[nH]1	63
C[C@H](CCC(=O)O)[C@H]1CC[C@H]2[C@@H]3[C@H](O)C[C@@H]4C[C@H](O)CC[C@]4(C)[C@H]3CC[C@]12C	42
CC(C)c1cc(NS(=O)(=O)c2ccccc2)c(O)c(C(C)C)c1	60
